Measurements: PubChem BioAssay (NCI)
The panel holds about 79,000 compounds, 15% with a hit somewhere; the sample as a whole holds those more often. Activity calls are given as the source filed them. Rule as the data show it: active = growth inhibition above about 70%; inactive = the rest.

How the values were obtained:
[1] = NCI Yeast Anticancer Drug Screen. Data for the wt2 strain (AID 169);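 also: 0% = growth of vehicle-treated yeast cultures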; conditions: S. cerevisiae wt2 strain growth inhibition, stronger effect = higher value
Summary of the method: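 Growth of compound-treated yeast is measured and expressed as inhibition relative to vehicle-only controls.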

[2] = NCI Yeast Anticancer Drug Screen. Data for the mlh1 strain (AID 171);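 also: 0% = growth of vehicle-treated control cultures of the same strain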; conditions: S. cerevisiae mlh1 strain growth inhibition, stronger effect = higher value
Summary of the method: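 Test agents were incubated with yeast bearing a defined DNA damage repair or cell cycle control alteration; values are growth inhibition normalised to vehicle-treated cultures.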

[3] = NCI Yeast Anticancer Drug Screen. Data for the sgs1 strain (AID 173);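 also: 0% = growth of vehicle-only control cultures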; conditions: S. cerevisiae sgs1 mutant, stronger effect = higher value
Summary of the method: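 Strain with an altered DNA repair or cell cycle pathway exposed to compound. Growth then measured. Value = inhibition versus vehicle control.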

[4] = NCI Yeast Anticancer Drug Screen. Data for the mlh1 rad18 strain (AID 175); conditions: S. cerevisiae mlh1 rad18 strain growth inhibition, stronger effect = higher value
Summary of the method: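 A repair-deficient yeast strain is exposed to test compound, and growth is scored relative to vehicle-treated controls.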

[5] = NCI Yeast Anticancer Drug Screen. Data for the rad18 strain (AID 177); conditions: S. cerevisiae rad18 mutant growth inhibition, stronger effect = higher value
Summary of the method: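 DNA-repair-defective yeast; compound treatment; growth inhibition scored against vehicle.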

[6] = NCI Yeast Anticancer Drug Screen. Data for the rad52 strain (AID 147);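 also: 0% = growth of vehicle-treated control cultures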; conditions: S. cerevisiae rad52 mutant growth inhibition, stronger effect = higher value
Summary of the method: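 Growth of repair-deficient yeast cells was compared between compound-treated and vehicle-treated cultures to give percent inhibition.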

[7] = NCI Yeast Anticancer Drug Screen. Data for the wt1 strain (AID 149);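 also: 0% = growth of vehicle-treated wt1 cultures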; conditions: S. cerevisiae wt1 strain (SPY 50644) growth inhibition, stronger effect = higher value
Summary of the method: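 Using yeast strain wt1, compound-induced growth inhibition was determined against vehicle-treated cultures.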

[8] = NCI Yeast Anticancer Drug Screen. Data for the rad50EPP+ strain (AID 151);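 also: 0% = growth of vehicle-treated control cultures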; conditions: S. cerevisiae rad50 mutant strain, stronger effect = higher value
Summary of the method: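 Measured: growth inhibition of rad50EPP+ yeast. Reference: vehicle-treated controls. Screen uses strains with defined genetic alterations in DNA damage repair or cell cycle control.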

[9] = NCI Yeast Anticancer Drug Screen. Data for the mgt1 strain (AID 153); conditions: S. cerevisiae mgt1 mutant growth inhibition, stronger effect = higher value
Summary of the method: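 Compounds were applied to mgt1 mutant yeast, and growth was then compared against vehicle-treated control cultures to give percent inhibition.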

[10] = NCI Yeast Anticancer Drug Screen. Data for the rad50 strain (AID 155);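 also: 0% = growth of vehicle-only cultures of the same strain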; conditions: S. cerevisiae rad50 strain growth inhibition, stronger effect = higher value
Summary of the method: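 Relative growth inhibition (compound vs vehicle) was measured in yeast with a defined repair-gene alteration.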

[11] = NCI Yeast Anticancer Drug Screen. Data for the mec2-1 strain (AID 157); conditions: S. cerevisiae mec2-1 strain, stronger effect = higher value
Summary of the method: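 Compounds were applied to mec2-1 yeast cells. Their growth was then compared with that of vehicle-treated cultures to give growth inhibition.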

[12] = NCI Yeast Anticancer Drug Screen. Data for the sgs1 mgt1 strain (AID 161);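 also: 0% = growth of cultures given vehicle only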; conditions: S. cerevisiae sgs1 mgt1 strain, stronger effect = higher value
Summary of the method: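 Yeast cells carrying a defined DNA-repair defect were exposed to test compounds. Growth inhibition was measured relative to vehicle-treated controls.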

[13] = NCI Yeast Anticancer Drug Screen. Data for the CLN2oe strain (AID 163);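 also: 0% = growth of vehicle-only control cultures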; conditions: S. cerevisiae CLN2oe strain, stronger effect = higher value
Summary of the method: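 Cells of an engineered yeast line with disturbed cell-cycle regulation are treated with compound. Inhibition of growth is then calculated relative to the vehicle-treated reference.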

[14] = NCI Yeast Anticancer Drug Screen. Data for the cln2 rad14 strain (AID 165);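 also: 0% = growth equal to vehicle treated cultures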; conditions: S. cerevisiae cln2 rad14 strain, stronger effect = higher value
Summary of the method: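 Strain: cln2 rad14 yeast, altered in cell cycle control and DNA damage repair. Read-out: growth inhibition vs vehicle.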

[15] = NCI Yeast Anticancer Drug Screen. Data for the bub3 strain (AID 167); conditions: S. cerevisiae bub3 mutant strain, stronger effect = higher value
Summary of the method: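 Screening used yeast with an engineered genetic alteration affecting cell cycle control. Compound-exposed cultures were compared with vehicle cultures, and reduced growth was taken as inhibition.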

[16] = at 5.0 µM (retest, dose inferred, filed as 0.5)
[17] = at 50.0 µM (retest, dose inferred, filed as 5.0)

Measured: growth inhibition

Cc1ccc2c(ccc(/C=C/c3ccc(O)c4ncccc34)[n+]2C)c1
active: [1]; at 33.0 µM 88% | [1]; at 100.0 µM 79% | [2]; at 11.0 µM 85% | [2]; at 33.0 µM 95% | [2]; at 100.0 µM 78% | [3]; at 11.0 µM 82% | [3]; at 33.0 µM 92% | [3]; at 100.0 µM 78% | [4]; [17] 91% | [5]; at 11.0 µM 80% | [5]; at 33.0 µM 91%
inactive: [1]; at 11.0 µM 53% | [2]; at 1.2 µM 15% | [2]; at 3.7 µM 60% | [3]; at 1.2 µM 18% | [3]; at 3.7 µM 45% | [4]; [16] 58% | [5]; at 1.2 µM 17% | [5]; at 3.7 µM 31% | [5]; at 100.0 µM 63%

O=[N+]([O-])c1cc(S(=O)(=O)Nc2ccccc2)ccc1Cl
active: [6]; at 33.0 µM 89% | [6]; at 100.0 µM 98% | [7]; at 33.0 µM 86% | [7]; at 100.0 µM 99% | [9]; at 33.0 µM 93% | [9]; at 100.0 µM 99% | [10]; at 33.0 µM 90% | [10]; [17] 99% | [10]; at 50.0 µM 88.5% | [10]; at 100.0 µM 97% | [11]; at 33.0 µM 91% | [11]; [17] 99% | [11]; at 50.0 µM 90.5% | [11]; at 100.0 µM 99% | [12]; [17] 95% | [12]; at 50.0 µM 90.5% | [13]; at 33.0 µM 93% | [13]; at 100.0 µM 98% | [14]; [17] 97% | [14]; at 50.0 µM 89.2% | [15]; at 33.0 µM 91% | [15]; [17] 96% | [15]; at 50.0 µM 86.2% | [15]; at 100.0 µM 99% | [1]; at 33.0 µM 90% | [1]; at 100.0 µM 99% | [2]; at 33.0 µM 89% | [2]; at 100.0 µM 98% | [3]; at 33.0 µM 89% | [3]; at 100.0 µM 98% | [4]; [17] 100% | [4]; at 50.0 µM 86.8% | [5]; at 33.0 µM 94% | [5]; at 100.0 µM 99%
inactive: [6]; at 1.2 µM 2% | [6]; at 3.7 µM 6% | [6]; at 11.0 µM 15% | [7]; at 1.2 µM -20% | [7]; at 3.7 µM -20% | [7]; at 11.0 µM 0% | [8]; at 1.2 µM 14% | [8]; at 3.7 µM 6% | [8]; at 11.0 µM 1% | [8]; at 33.0 µM 20% | [8]; at 100.0 µM 48% | [9]; at 1.2 µM 15% | [9]; at 3.7 µM 3% | [9]; at 11.0 µM 30% | [10]; at 1.2 µM -7% | [10]; at 3.7 µM 3% | [10]; [16] 34% | [10]; at 11.0 µM 19% | [11]; at 1.2 µM -10% | [11]; at 3.7 µM -5% | [11]; [16] 42% | [11]; at 11.0 µM 21% | [12]; [16] -26% | [13]; at 1.2 µM -8% | [13]; at 3.7 µM -1% | [13]; at 11.0 µM 35% | [14]; [16] 33% | [15]; at 1.2 µM 11% | [15]; at 3.7 µM 19% | [15]; [16] -20% | [15]; at 11.0 µM 45% | [1]; at 1.2 µM -26% | [1]; at 3.7 µM -6% | [1]; at 11.0 µM 4% | [2]; at 1.2 µM -34% | [2]; at 3.7 µM -20% | [2]; at 11.0 µM 13% | [3]; at 1.2 µM 4% | [3]; at 3.7 µM -3% | [3]; at 11.0 µM 33% | [4]; [16] 35% | [5]; at 1.2 µM 1% | [5]; at 3.7 µM 9% | [5]; at 11.0 µM 27%
